# Source: PubChem BioAssay AID1053115 (Broad Institute, 2014)
# Results with a measured potency or affinity are listed apart. The source made the active and inactive calls.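 How the source made its calls: active means cytotoxic compounds whose fitted half-maximal concentration is at most twice the top valid tested dose; inconclusive means flat curve showing 30 to 70% signal loss, or poor fit; inactive means the rest.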
# Experiment: A549 cell cytotoxicity, dose response, cytotoxicity control, 24 h, CellTiter-Glo luminescence, cherry-picks (AID 1053115)
# Details: A549 viability, CellTiter-Glo ATP luminescence; series mostly up to 30 µM
row,Compound,outcome
1,CCCNC(=O)C[C@H]1CC[C@@H]2[C@@H](COc3ccc(NC(=O)CCC)cc3C(=O)N2C)O1,inactive
2,C[C@H](CO)N1C[C@H](C)[C@@H](CN(C)Cc2ccccc2)Oc2cc(C#C[C@@H](C)O)ccc2S1(=O)=O,inactive
3,COc1ccccc1CN1CC[C@@H]2[C@H]1c1cc(-c3ccc(C(=O)N(C)C)cc3)ccc1N[C@@H]2CO,inactive
4,C[C@H](O)C#Cc1ccc2c(c1)O[C@H](CN(C)Cc1ccccc1)[C@H](C)CN([C@H](C)CO)S2(=O)=O,inactive
5,C[C@H](O)C#Cc1ccc2c(c1)O[C@@H](CN(C)Cc1ccccc1)[C@H](C)CN([C@H](C)CO)S2(=O)=O,inactive
6,CN1c2ccc(C#Cc3cccnc3)cc2[C@@H]2[C@@H](CCN2C(=O)C2CCC2)[C@H]1CO,inactive
7,CN1c2ccc(C#Cc3cccnc3)cc2[C@H]2[C@H](CCN2C(=O)C2CCCCC2)[C@H]1CO,inactive
8,C[C@H]1CCCCO[C@H](CN(C)S(=O)(=O)c2ccc(Cl)cc2)[C@@H](C)CN([C@@H](C)CO)C(=O)c2cc(NC(=O)Nc3ccc(F)cc3)ccc2O1,inactive
9,C[C@@H](O)C#Cc1ccc2c(c1)O[C@H](CN(C)Cc1ccccc1)[C@@H](C)CN([C@@H](C)CO)S2(=O)=O,inactive
10,CN1c2ccc(C#Cc3cccnc3)cc2[C@H]2[C@H](CCN2C(=O)C2CCCCC2)[C@@H]1CO,inactive
11,CN1c2ccc(C#Cc3cccnc3)cc2[C@@H]2[C@@H](CCN2C(=O)C2CCCCC2)[C@H]1CO,inactive
12,C[C@@H]1CN([C@@H](C)CO)S(=O)(=O)c2ccc(C#C[C@@H](C)O)cc2O[C@@H]1CN(C)Cc1ccccc1,inactive
13,C[C@@H]1CN([C@@H](C)CO)S(=O)(=O)c2ccc(C#C[C@@H](C)O)cc2O[C@@H]1CN(C)Cc1ccc(-c2ccccc2)cc1,inactive
14,Cc1noc(C)c1S(=O)(=O)Nc1ccc2c(c1)C(=O)N([C@@H](C)CO)C[C@@H](C)[C@H](CN(C)S(=O)(=O)c1cccs1)O2,inactive
15,C[C@@H]1CN([C@@H](C)CO)C(=O)Cc2cc(NC(=O)C3CCCCC3)ccc2O[C@H]1CN(C)C(=O)Nc1ccccc1,inactive
16,Cc1ccc(S(=O)(=O)N(C)C[C@H]2Oc3cc(C#Cc4ccncc4)ccc3S(=O)(=O)N([C@@H](C)CO)C[C@H]2C)cc1,inactive
17,COc1ccccc1CN1CC[C@H]2[C@H](CO)Nc3ccc(-c4ccc(C(=O)N(C)C)cc4)cc3[C@H]21,inactive
18,CCCNC(=O)c1cc2c(c(-c3cccc(-c4cccc(F)c4)c3)n1)[C@H](CCO)N([S@@](=O)C(C)(C)C)C2,inactive
19,C[C@@H]1CN([C@H](C)CO)C(=O)c2cccc(NC(=O)Nc3ccc(F)cc3)c2O[C@@H]1CN(C)S(=O)(=O)c1ccc(Cl)cc1,inactive
20,C[C@H](O)C#Cc1ccc2c(c1)O[C@H](CN(C)Cc1ccccc1)[C@@H](C)CN([C@@H](C)CO)S2(=O)=O,inactive
21,CN1c2ccc(C#Cc3cccnc3)cc2[C@H]2[C@H](CCN2C(=O)C2CCC2)[C@@H]1CO,inactive
22,C[C@H](CO)N1C[C@H](C)[C@@H](CN(C)S(=O)(=O)c2ccc(Cl)cc2)Oc2c(NS(=O)(=O)c3cn(C)cn3)cccc2C1=O,inactive
